Test results from PubChem BioAssay AID1159580 (chemical genetic matrix, 2015).
Screen size: about 5,500 compounds; about 2,000 (36%) were called active. Inconclusive results (about 18%) are left out. Cut-off read from the data, not from the text of the source: active = normalized growth mostly below about 0.91 (no sharp cut-off); inconclusive = no clear call, values can overlap the other calls; inactive = mostly above about 0.92. The list shows a part of the results.

Assay: chemical genetic growth profiling, strain panel (AID 1159580);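 note: tested at 20 µM; growth read once vehicle control cultures reached saturation at 30 °C; 1 = growth at the plate median or of vehicle wells; lower values mean less growth of the strain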
Conditions: growth OD

Measured: normalized growth

COC(C)(C)CCC[C@H](C)C/C=C/C(C)=C/C(=O)OC(C)C
inactive: S. cerevisiae deletion strains, locus YJR075W, strain HOC1, active compounds read low 1.02 | S. cerevisiae deletion strains, locus YKL009W, strain mrt4, active compounds read low 0.979 | S. cerevisiae deletion strains, locus YKL068W, active compounds read low 1.01 | S. cerevisiae deletion strains, locus YKL085W, strain MDH1 (second series), active compounds read low 1 | S. cerevisiae deletion strains, locus YKL085W, strain MDH1, active compounds read low 1 | S. cerevisiae deletion strains, locus YKL160W, strain elf1, active compounds read low 1.02 | S. cerevisiae deletion strains, locus YKL190W, strain CNB1, active compounds read low 0.985 | S. cerevisiae deletion strains, locus YKR001C, strain vps1, active compounds read low 1.03 | S. cerevisiae deletion strains, locus YKR026C, strain gcn3, active compounds read low 1.02 | S. cerevisiae deletion strains, locus YKR091W, strain srl3, active compounds read low 1.02 | S. cerevisiae deletion strains, locus YLL001W, strain dnm1, active compounds read low 1.01 | S. cerevisiae deletion strains, locus YLL026W, active compounds read low 1.01 | S. cerevisiae deletion strains, locus YLL041C, strain sdh2, active compounds read low 1 | S. cerevisiae deletion strains, locus YLR027C, strain aat2, active compounds read low 1.01 | S. cerevisiae deletion strains, locus YLR039C, strain RIC1, active compounds read low 1.04 | S. cerevisiae deletion strains, locus YLR058C, strain SHM2, active compounds read low 1 | S. cerevisiae deletion strains, locus YLR102C, strain apc9, active compounds read low 1.02 | S. cerevisiae deletion strains, locus YLR113W, strain HOG1, active compounds read low 0.971 | S. cerevisiae deletion strains, locus YLR221C, strain rsa3, active compounds read low 0.973 | S. cerevisiae deletion strains, locus YLR258W, strain gsy2, active compounds read low 1.03 | S. cerevisiae deletion strains, locus YLR262C, strain YPT6 (second series), active compounds read low 0.953 | S. cerevisiae deletion strains, locus YLR262C, strain YPT6, active compounds read low 1.06 | S. cerevisiae deletion strains, locus YLR268W, strain sec22, active compounds read low 1.05 | S. cerevisiae deletion strains, locus YLR320W, strain mms22, active compounds read low 0.992 | S. cerevisiae deletion strains, locus YLR330W, strain CHS5, active compounds read low 1.01 | S. cerevisiae deletion strains, locus YLR342W, strain FKS1 (second series), active compounds read low 1.02 | S. cerevisiae deletion strains, locus YLR342W, strain FKS1, active compounds read low 1.01 | S. cerevisiae deletion strains, locus YLR357W, strain rsc2, active compounds read low 1.01 | S. cerevisiae deletion strains, locus YLR370C, strain arc18, active compounds read low 0.997 | S. cerevisiae deletion strains, locus YLR371W, strain rom2, active compounds read low 1.04 | S. cerevisiae deletion strains, locus YLR384C, strain iki3, active compounds read low 1 | S. cerevisiae deletion strains, locus YLR418C, strain cdc73, active compounds read low 1.05 | S. cerevisiae deletion strains, locus YML016C, strain PPZ1, active compounds read low 1.02 | S. cerevisiae deletion strains, locus YML032C, strain rad52, active compounds read low 1.03 | S. cerevisiae deletion strains, locus YML120C, strain ndi1, active compounds read low 1.01 | S. cerevisiae deletion strains, locus YML124C, strain tub3, active compounds read low 1.03 | S. cerevisiae deletion strains, locus YMR058W, strain fet3, active compounds read low 1.01 | S. cerevisiae deletion strains, locus YMR078C, strain ctf18, active compounds read low 1.02 | S. cerevisiae deletion strains, locus YMR125W, strain sto1, active compounds read low 1.02 | S. cerevisiae deletion strains, locus YMR129W, active compounds read low 1.01 | S. cerevisiae deletion strains, locus YMR205C, strain PFK2, active compounds read low 0.979 | S. cerevisiae deletion strains, locus YMR223W, strain ubp8, active compounds read low 1.02 | S. cerevisiae deletion strains, locus YMR231W, strain pep5, active compounds read low 1.03 | S. cerevisiae deletion strains, locus YMR263W, strain SAP30, active compounds read low 1.01 | S. cerevisiae deletion strains, locus YMR307W, strain GAS1, active compounds read low 1 | S. cerevisiae deletion strains, locus YNL067W, strain RPL9B, active compounds read low 1.01 | S. cerevisiae deletion strains, locus YNL071W, strain lat1, active compounds read low 1.01 | S. cerevisiae deletion strains, locus YNL128W, strain TEP1, active compounds read low 1.01 | S. cerevisiae deletion strains, locus YNL153C, strain GIM3, active compounds read low 1.01 | S. cerevisiae deletion strains, locus YNL183C, strain NPR1, active compounds read low 0.891 | S. cerevisiae deletion strains, locus YNL209W, strain ssb2, active compounds read low 0.998 | S. cerevisiae deletion strains, locus YNL233W, strain BNI4, active compounds read low 1.02 | S. cerevisiae deletion strains, locus YNL248C, strain rpa49, active compounds read low 0.996 | S. cerevisiae deletion strains, locus YNL250W, strain rad50, active compounds read low 1.03 | S. cerevisiae deletion strains, locus YNL271C, strain bni1, active compounds read low 1.03 | S. cerevisiae deletion strains, locus YNL298W, strain CLA4, active compounds read low 1.03 | S. cerevisiae deletion strains, locus YNL307C, strain MCK1, active compounds read low 1.04 | S. cerevisiae deletion strains, locus YNL322C, strain KRE1 (second series), active compounds read low 1.05 | S. cerevisiae deletion strains, locus YNL322C, strain KRE1, active compounds read low 1 | S. cerevisiae deletion strains, locus YNR049C, strain mso1, active compounds read low 1.02 | S. cerevisiae deletion strains, locus YNR052C, strain pop2, active compounds read low 1.02 | S. cerevisiae deletion strains, locus YOL006C, strain TOP1, active compounds read low 1.07 | S. cerevisiae deletion strains, locus YOL012C, strain htz1 1.31 | S. cerevisiae deletion strains, locus YOL147C, strain pex11, active compounds read low 1.02 | S. cerevisiae deletion strains, locus YOR001W, strain rrp6, active compounds read low 0.987 | S. cerevisiae deletion strains, locus YOR061W, strain CKA2, active compounds read low 1.01 | S. cerevisiae deletion strains, locus YOR069W, strain VPS5, active compounds read low 1 | S. cerevisiae deletion strains, locus YOR070C, strain gyp1, active compounds read low 0.993 | S. cerevisiae deletion strains, locus YOR080W, strain dia2, active compounds read low 1.02 | S. cerevisiae deletion strains, locus YOR083W, strain WHI5, active compounds read low 1.01 | S. cerevisiae deletion strains, locus YOR106W, strain vam3, active compounds read low 0.948 | S. cerevisiae deletion strains, locus YOR136W, strain idh2, active compounds read low 1.02 | S. cerevisiae deletion strains, locus YOR144C, strain elg1, active compounds read low 1.02 | S. cerevisiae deletion strains, locus YOR184W, strain ser1, active compounds read low 1.04 | S. cerevisiae deletion strains, locus YOR231W, strain MKK1, active compounds read low 0.984 | S. cerevisiae deletion strains, locus YOR265W, strain rbl2, active compounds read low 1.03 | S. cerevisiae deletion strains, locus YOR270C, strain vph1, active compounds read low 0.931 | S. cerevisiae deletion strains, locus YOR290C, strain snf2, active compounds read low 1.08 | S. cerevisiae deletion strains, locus YOR316C, strain cot1, active compounds read low 1.02 | S. cerevisiae deletion strains, locus YPL051W, strain arl3, active compounds read low 1 | S. cerevisiae deletion strains, locus YPL055C, strain LGE1, active compounds read low 1.01 | S. cerevisiae deletion strains, locus YPL078C, strain atp4, active compounds read low 1 | S. cerevisiae deletion strains, locus YPL106C, strain sse1, active compounds read low 1.05 | S. cerevisiae deletion strains, locus YPL240C, strain hsp82, active compounds read low 1.01 | S. cerevisiae deletion strains, locus YPL241C, strain CIN2, active compounds read low 0.999 | S. cerevisiae deletion strains, locus YPL256C, strain CLN2, active compounds read low 0.992 | S. cerevisiae deletion strains, locus YPR119W, strain clb2, active compounds read low 1.02 | S. cerevisiae deletion strains, locus YPR141C, strain kar3, active compounds read low 1.03 | S. cerevisiae deletion strains, locus YPR163C, strain tif3, active compounds read low 1.04 | S. cerevisiae deletion strains, locus YPR167C, strain met16, active compounds read low 1.02 | S. cerevisiae deletion strains, strain wtn01, active compounds read low 1.05 | S. cerevisiae strains, strain wild type, active compounds read low 1.01
